The panel holds about 83,000 compounds, 20% with a hit somewhere; the sample as a whole holds those more often.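 Percent growth is the endpoint: 0 to 100 indicates growth inhibition (40 means 60% inhibition), 0 means no net growth, and negative values indicate cell death.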 Unmarked numbers belong to inactive results. Active and inactive are the calls of the source. The calls were made as follows: active = growth percent below 10; inactive = the rest.

Test in all cases: NCI-60 one-dose screen, 48 h (100 = growth as untreated, 0 = no growth, -100 = all killed)
What all share (settings): 10 µM unless noted

Experiment [1] has as its system NCI-H23 lung.
Experiment [2] concerns NCI-H226 lung.
Experiment [3] deals with NCI-H322M lung.
For experiment [4], the system named is HOP-62 NSCLC.
In experiment [5] the test system is HOP-92 NSCLC.
Experiment [6] relates to NCI-H522 lung.
In experiment [7] the test system is A549/ATCC NSCLC.
Experiment [8] relates to 786-0 renal.
In experiment [9] the test system is COLO 205 colon.
The subject of experiment [10] is NCI-H460 lung.

With `O=C(N(c1ccccc1)c1ccccc1)n1cc(I)c2nc(Cl)nc(Cl)c21`, the growth in experiment [1] was 72.6%; in [2], 71.8%; in [3], 92.6%; in experiment [4] it was 43.9%; in [5], 71.8%; in experiment [6] it was 3.35% (active). The growth in experiment [7] is 60.2%; in [8], 57.7%; in [9], 79.4%.
Consider `C=CCOC(=O)Nc1cccn([C@H](Cc2ccccc2)C(=O)NCCC(C)C)c1=O`, for which the growth in [1] was 89.7%; in experiment [2], 82%; in experiment [3] it was 103%; in experiment [4] it was 104%; in experiment [5] it was 87.5%; in experiment [6] it was 99.5%. The results for the growth in [7], in experiment [8] and in [9] were 97.9%, 112% and 110%, respectively.
Take `COc1ccc(C(=O)c2cc3c(N)c(C(=O)Nc4ccc(C)cc4)sc3nc2C)cc1`: the growth is 43.3% in experiment [1]; 57.2% in experiment [2]; 48.9% in experiment [3]; 36.3% in [4]; 4.1% (active) in [10]; 70.8% in experiment [5]. Moreover, the growth in experiment [6] is 13.3%; in [8] it was 42.9%; in [9], 18.7%.
With `N#C/C(=C\c1c(-c2ccccc2)[nH]c2ccccc12)C(N)=O`, the growth was 85.4% in experiment [1]; 95.1% in experiment [2]; 104% in [3]; 87.4% in experiment [4]; 65.1% in experiment [5]; 83.3% in experiment [6]. Besides, the figures for the growth in experiment [7], in experiment [8] and in [9] were 89.5%, 98.7% and 92.8%, respectively.
Turning to `C=CCn1c(C)nc2ccc(Nc3nc(Nc4ccc5nc(C)n(CC=C)c5c4)c4ccccc4n3)cc21`, the growth in experiment [1] was 32.8%; in experiment [2] it was 67.4%; in experiment [3], -13.4% (active); in [4], -61.5% (active); in [5], 43.2%; in experiment [6] it was -90.7% (active). Further, the figures for the growth in [7], in [8] and in [9] were -83.1% (active), -93.8% (active) and -92.3% (active), respectively.
Regarding `Cc1ccc2c(c1)=C/C(=C\c1cc(-c3ccccc3)oc1O)C(=O)N=2`, the growth in experiment [1] was 95.3%; in [2], 106%; in experiment [3], 104%; in experiment [4] it was 101%; in experiment [5] it was 87.4%; in [6], 97.4%. The growth in [7] is 105%; in experiment [8] it was 91.4%; in experiment [9], 108%.
Take `O=C(Nc1nc(-c2ccc(Cl)cc2)nc2c1sc(=S)n2-c1ccccc1)C(F)(F)F`: the growth was 49.2% in experiment [1]; 23.7% in experiment [2]; 49.4% in experiment [3]; 9.09% (active) in [4]; -4.79% (active) in experiment [5]; 25.2% in [6]. The growth was 19.5% in [7], -72.1% (active) in experiment [8] and 21% in experiment [9].
`OCCn1cc(-c2nc(-c3c[nH]c4ncccc34)cs2)c2ccccc21`: the growth in experiment [1] was 71.9%; in experiment [2], 58%; in [3] it was 74.8%; in [10] it was 78.6%; in [5], 58%; in experiment [6], 58.6%. Besides, the growth in [7] was 77.5%; in experiment [8], 95.1%; in experiment [9], 85.9%.
For the compound `CCOC(=O)c1c(NC(=O)c2cccc(C(F)(F)F)c2)sc2c(CN(C)C)c(O)ccc12`, the growth in experiment [1] was 93.1%; in experiment [2], 101%; in [3], 70.9%; in experiment [10], 2.61% (active); in experiment [5], -1.17% (active); in experiment [6], 71.9%. In addition, the results for the growth in [7], in experiment [8] and in [9] were 60.8%, 12.1% and 19%, respectively.
Consider `COc1ccc(Nc2ncc(Br)c(NCCCNC(=O)c3cccs3)n2)cc1`, for which the growth is 39.2% in [1]; 33.1% in [2]; 56.5% in experiment [3]; 25.1% in experiment [10]; 30% in [5]; 61.3% in experiment [6]. The values for the growth in experiment [7], in experiment [8] and in experiment [9] were 42.9%, 34.3% and 33.2%, respectively.

These data come from PubChem BioAssay (NCI).
